Screens: PubChem BioAssay, National Center for Advancing Translational Sciences (NCATS)
Six1-Eya2 blk = qHTS Assay for Inhibitors of the Six1/Eya2 Interaction; Homeobox protein SIX1 (Homo sapiens) + Protein phosphatase EYA2 (Homo sapiens), …; AlphaScreen GST-Six1/His-Eya2 binding, biochemical; hits give low values; activity change, % (no concentration beside the values); 0.56% of 360,000 active; AID 651725, 2012; in the data active = activity change below about -65%; inconclusive = mostly about -30% to -63%
Target sequence (O00167 whole entry, looked up): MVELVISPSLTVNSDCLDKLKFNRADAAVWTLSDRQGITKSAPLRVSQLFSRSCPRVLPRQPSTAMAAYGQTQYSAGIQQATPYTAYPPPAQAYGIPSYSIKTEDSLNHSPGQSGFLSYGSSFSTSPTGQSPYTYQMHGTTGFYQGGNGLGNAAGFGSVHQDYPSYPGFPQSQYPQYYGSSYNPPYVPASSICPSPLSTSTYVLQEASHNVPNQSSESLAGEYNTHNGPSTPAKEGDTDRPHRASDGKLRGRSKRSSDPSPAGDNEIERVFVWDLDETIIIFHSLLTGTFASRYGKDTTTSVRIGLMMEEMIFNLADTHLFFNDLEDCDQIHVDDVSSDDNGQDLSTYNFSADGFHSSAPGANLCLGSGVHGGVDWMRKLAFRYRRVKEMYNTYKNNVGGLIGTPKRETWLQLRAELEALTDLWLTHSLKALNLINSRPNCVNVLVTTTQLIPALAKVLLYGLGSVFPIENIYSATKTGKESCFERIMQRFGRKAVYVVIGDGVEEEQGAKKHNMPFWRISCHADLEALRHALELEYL
Target sequence (Q15475 whole entry, looked up): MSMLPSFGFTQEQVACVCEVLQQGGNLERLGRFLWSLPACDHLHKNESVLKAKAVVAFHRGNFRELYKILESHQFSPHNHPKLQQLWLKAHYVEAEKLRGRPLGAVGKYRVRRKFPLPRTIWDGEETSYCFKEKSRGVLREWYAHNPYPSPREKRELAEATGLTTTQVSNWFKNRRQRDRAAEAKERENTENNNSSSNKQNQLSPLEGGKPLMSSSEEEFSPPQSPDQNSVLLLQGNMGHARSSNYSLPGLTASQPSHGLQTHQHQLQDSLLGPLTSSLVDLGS
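GST-Six1 + His-Eya2 (5X stock: 250/500 nM); Tris pH 8.0, 300 mM NaCl, 0.05% BSA, 0.02% Tween 20; GSH donor/Ni acceptor beads; 1 h 37 °C dark; AlphaScreen readout.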
RORg inh = qHTS for inhibitors of ROR gamma transcriptional activity | Nuclear receptor ROR-gamma (Mus musculus), P51450 | Drosophila S2 Gal4-RORgamma UAS-luciferase reporter, 20 h | 5.4% of 310,000 active | Potency, µM (top dose mostly 53.6 µM), most hits filed as inhibitors; note: nearly all actives have a fitted effect of over 60% in size
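Stably transfected Drosophila Schneider cells are the test system, with ROR gamma fused to Gal4 and luciferase under UAS control; luminescence is read after 20 hr of 700 uM copper sulfate induction at ambient temperature.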
Gal4-VP16 FLuc = VP16 counterscreen qHTS for inhibitors of ROR gamma transcriptional activity; 3.5% of 310,000 active; Potency, µM (highest dose often 53.6 µM), hits mostly inhibitors; Drosophila S2 Gal4-VP16 UAS-luciferase, luminescence, 20 h;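 note: Gal4-VP16 expression switched on by copper sulfate through the metallothionein promoter; nearly all actives have a fitted effect of over 50% in size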
CtBP-E1A inh = qHTS Assay for Inhibitors of the CtBP/E1A Interaction; CtBP / adenovirus E1A interaction (AlphaScreen); AlphaScreen GST-E1A/His-CtBP binding, 1536-well; hits give low values; activity change, % (no concentration beside the values); 0.49% of 340,000 active; AID 651724, 2012; in the data active = activity change below about -65%; inconclusive = mostly about -30% to -63%
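Steps: dispense buffer (Tris pH 8.0, NaCl 300 mM, TCEP 1 mM, BSA, Tween 20); add 5X protein mix (GST-E1A, His-CtBP, 125 nM each); pin 23 nL compound; 2 h at 37 °C, dark; add 5X beads (50 ug/mL); 1 h; read.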
PKM2 act = qHTS Assay for Activators of Human Muscle isoform 2 Pyruvate Kinase; purified PKM2, Kinase-Glo ATP luminescence, activation; response scale: 0% is enzyme alone, no compound; AID 1631, 2009; Pyruvate kinase PKM (Homo sapiens), P14618; 0.34% of 260,000 active; Potency, µM (doses to about 57.5 µM), usual class: activators; note: nearly all actives have a fitted effect of over 55% in size
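Kinase-Glo luminescence reports ATP generated from ADP (0.1 mM) and PEP (0.5 mM) by purified hPK-M2 after 1 h at room temperature, pH 7.2 imidazole buffer; intermediate enzyme activity allows detecting inhibitors and activators.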
Hits are given with their value; i = inactive; ? = inconclusive; nt = not tested or not shown; [ ] = another dose, or the depositor's remark. A selection: hits, their analogues and other compounds. The true share with any hit is near 5.6%. Unless noted, calls come from the whole dose curve; as a rule, active = well fitted curve in the direction sought with a large enough effect; inconclusive = small, poorly fitted or top-dose-only effect, or another doubt; inactive = no such curve, though single readings can be large; an effect the other way counts as inactive or inconclusive.

SMILES	Six1-Eya2 blk	RORg inh	Gal4-VP16 FLuc	CtBP-E1A inh	PKM2 act
Oc1ccccc1-c1cc(C(F)(F)C(F)F)nc(-c2ccccc2)n1	i	i	i	i	i
COC(=O)Cc1ccc(NC(=S)NCc2ccc(F)cc2)cc1	i	?	?	i	i
COC(=O)C1=C(C(=O)OC)SC2(S1)C(C(=O)OC)=C(C(=O)OC)SC1=C2c2cc(C)cc(C)c2NC1(C)C	i	12.6µM	i	i	i
Cc1ccc(C2=NCN(c3ccc(C(=O)O)cc3)C(=S)N2)cc1	nt	i	i	nt	i
COc1cccc(NC(=S)Nc2cc(C(=O)O)ccc2N2CC3CC(C2)c2cccc(=O)n2C3)c1 (stereo not drawn)	i	i	i	nt	i
Cn1c(N)c(C(=O)COC(=O)c2cc(S(=O)(=O)NCc3ccccc3)ccc2O)c(=O)n(C)c1=O	i	nt	nt	i	nt
O=C(Cc1ccccc1F)NCC1(N2CCOCC2)CCCCC1	i	i	i	i	i
O=C(c1ccc(Cl)c(S(=O)(=O)N2CCCCC2)c1)N1CCCCC1	i	i	i	i	i
O=[N+]([O-])c1cccc(CN2C(COCc3ccccc3)CCC=CS2(=O)=O)c1 (stereo not drawn)	nt	i	i	nt	nt
COc1ccc(-n2cc(-c3ccccc3)c3c(=O)[nH]cnc32)cc1	i	i	i	i	?
Cn1ccnc1SCC(=O)c1cccc(Br)c1	i	i	i	i	i
O=C(CCN1C(=O)/C(=C/c2cccs2)SC1=S)Nc1cccc(O)c1	?	i	i	?	5µM
CCNC(=S)N1CCCCC1CO (stereo not drawn)	i	i	i	i	i
CCN1c2ccccc2-c2nc3ccccc3n2C1c1ccco1 (stereo not drawn)	i	16µM	?	i	i
Cc1ccc(S(C)(=O)=NS(=O)(=O)c2cccc3nsnc23)cc1 (stereo not drawn)	i	i	i	i	i
CCN(CC)c1ccc(N=Nc2nn(C)c(C)c2[N+](=O)[O-])cc1	-67	5µM	?	?	i
CCCCCCCCn1ccc(=N)cc1	i	?	7.08µM	i	i
Oc1ccc(O)c(Cc2nc3ccccc3s2)c1	i	7.1µM	25µM	i	i
CC1(C)CC2(CC(c3ccccc3)c3ccc(O)cc3O2)NC(=S)N1 (stereo not drawn)	i	11µM	i	i	i
COc1ccccc1CNC(=O)C(=O)NCC1CCCN1S(=O)(=O)c1cccs1 (stereo not drawn)	i	nt	nt	i	nt
Cc1cc(C)n(-c2nc(-c3ccc(Cl)cc3)cs2)n1	i	?	i	i	i
C=CCSc1nnc(NC(=O)C23CC4CC(CC(NC(C)=O)(C4)C2)C3)s1	i	i	13µM	i	i
Cc1cc(Sc2ncnc(N)c2[N+](=O)[O-])ncn1	i	3.5µM	4.5µM	i	i
Nc1ccc(S(=O)(=O)NNC(=O)C(=O)NNc2ccccn2)cc1	-92.6	i	i	-68.5	i
Cc1ccc(NC(=O)CN(C)S(=O)(=O)c2cccs2)cc1C	i	?	7.9µM	i	i
SMILES	Six1-Eya2 blk	RORg inh	Gal4-VP16 FLuc	CtBP-E1A inh	PKM2 act
CCN(CC(=O)NC1CCS(=O)(=O)C1)S(=O)(=O)c1ccccc1Cl (stereo not drawn)	i	i	i	i	i
CN1CCN(S(=O)(=O)c2ccc(Sc3nnnn3-c3ccccc3)c([N+](=O)[O-])c2)CC1	i	7.08µM	?	i	i
C=CCNC(=S)NNc1nc(N2CCCC2)nc(N2CCCC2)n1	i	2.2µM	18µM	nt	i
Cc1cc(C)c(C(=O)c2ccccc2C(=O)O)c(C)c1	i	nt	nt	?	nt
CC(C)c1ccc(NC(=S)NN2CCN(C)CC2)cc1	i	11µM	i	i	i
COc1ccccc1-c1nnc(NC(=O)CSc2nncn2C)s1	i	8.91µM	?	i	i
COc1ccc(N(CCC#N)C(=O)/C(C#N)=C\c2cccs2)cc1	i	i	i	i	i
COc1cc(/C=C(\C#N)C(=O)NC(C)C)ccc1OCc1ccc(C(=O)O)cc1	i	i	i	-73	i
COc1cccc(/C=C2/SC(=S)N(CCCC(=O)Nc3ccc(O)cc3)C2=O)c1	i	0.35µM	0.35µM	?	i
Cc1ccc(/C=C2\SC(=S)N(CCCC(=O)NNC(=O)c3ccccc3O)C2=O)cc1	i	1.6µM	2.8µM	nt	i
COc1ccc(N/N=C(\C#N)C(=N)N2CCCCC2)cc1	i	i	i	nt	i
CC(Sc1nnc(COc2ccc(Cl)cc2)n1Cc1ccco1)C(=O)N1CCNC1=O (stereo not drawn)	i	nt	nt	i	nt
Cc1ccc(C)c(S(=O)(=O)Nc2cc3c4c(c2)CCC(=O)N4CCC3)c1	i	nt	nt	i	nt
O=C(N/N=C/c1ccc[nH]1)c1c[nH]c2ccccc12	i	nt	nt	i	i
CSc1nc(-c2ccc(Cl)cc2Cl)[nH]c(=O)c1C#N	-72	i	i	?	i
CCCOCc1ccc(O)c2ncccc12	-69.8	1.26µM	3.55µM	-94.0	i
O=C(COC(=O)c1cc([N+](=O)[O-])ccc1N1CCOCC1)Nc1cccc(F)c1	i	i	i	i	i
CCN(C(=O)CN1C(=S)NC(C)(C)CC1C)c1ccc(C)c(C)c1 (stereo not drawn)	i	7.08µM	?	i	i
OCCOCCOCCO	nt	i[10 µM]	i	nt	nt
